Screen size: about 16,000 compounds; about 4,000 (25%) were called active. About 26% were inconclusive and are not listed. Only a sample is shown. Unmarked numbers belong to inactive results. The call rests on the fitted dose curve; in most records, active means well fitted curve in the direction sought with a large enough effect; inconclusive means small, poorly fitted or top-dose-only effect, or effect the other way; inactive means no such curve, though single readings can be large or run the other way.
On the % scale 0 is the no-effect control and ±100 the full control effect.

Sequence of Cytochrome P450 2C9 (Homo sapiens) (P11712 whole entry, looked up): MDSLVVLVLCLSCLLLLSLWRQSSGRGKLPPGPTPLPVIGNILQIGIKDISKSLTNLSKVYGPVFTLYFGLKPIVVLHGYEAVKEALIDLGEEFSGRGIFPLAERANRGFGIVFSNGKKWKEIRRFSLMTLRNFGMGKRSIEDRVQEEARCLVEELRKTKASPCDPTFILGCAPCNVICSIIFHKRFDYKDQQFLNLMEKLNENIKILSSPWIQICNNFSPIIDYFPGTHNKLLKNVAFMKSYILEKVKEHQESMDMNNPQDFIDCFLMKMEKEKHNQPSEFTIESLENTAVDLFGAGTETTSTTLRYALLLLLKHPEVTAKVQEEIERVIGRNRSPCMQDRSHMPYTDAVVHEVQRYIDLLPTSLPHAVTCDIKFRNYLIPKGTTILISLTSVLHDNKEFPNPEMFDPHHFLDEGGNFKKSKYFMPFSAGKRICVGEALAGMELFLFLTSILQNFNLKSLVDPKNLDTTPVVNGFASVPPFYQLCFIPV

This experiment concerns the target Cytochrome P450 2C9 (Homo sapiens) (UniProt P11712). Briefly: Cytochrome panel assay with activity outcomes. The settings on record: recombinant CYP, pro-luciferin dealkylation, luminescence, p450-cyp2c9; series mostly up to 57.1 µM.
`CC(=O)[C@H]([C@@H](c1ccccc1)N1CCOCC1)N1CCOCC1`: the activity, negative = inhibition was -15.9% [at 11.4 µM].

With `Cc1nc(SC(C(=O)c2ccccc2)c2ccccc2)n[nH]1` (stereo not given), the half-maximal activity concentration (AC50) is 4470 nM (active).

With `CC(C)Cn1c(N)c(C(=O)CSc2ccc3c(c2)OCCO3)c(=O)n(C)c1=O`, the AC50 is 3550 nM (active).

`COC(=O)c1ccc(/C=N\NC(=O)c2ccc(C)cc2Cl)cc1`: the AC50 was 8910 nM (active).

Regarding `COC(=O)c1c(NC(=O)c2ccco2)sc2c1CCC2`, the AC50 is 2820 nM (active).

For the compound `O=C(Cn1ccc2ccccc2c1=O)N1CCN(c2cccc(Cl)c2)CC1`, the AC50 result was “inactive”.

Regarding `NC(=O)NC(=O)[C@H]1CCCC[C@@H]1C(=O)O`, the activity, negative = inhibition is 7.71% [at 11.4 µM].

`CC(C)[C@H](N)c1nnc(SCc2ccc(Cl)cc2)o1`: the AC50 was 1780 nM (active).

Turning to `c1ccc2c(c1)ncn2-c1ccc(-c2ccnc(-c3ccncc3)n2)cc1`, the AC50 is 224 nM (active).

Consider `COc1ccccc1-c1nc(NCc2cccnc2)c2ccccc2n1`, for which the activity, negative = inhibition is 5.64% [at 2.29 µM].

Turning to `Cc1ccc(S(=O)(=O)N2CCCC(C(=O)NCCCN3CCCCC3C)C2)cc1` (stereo not given), the AC50 result was “inactive”.

Take `Cc1ccc(NS(=O)(=O)c2cc(C(=O)N3CCc4ccccc4C3)ccc2Cl)cc1`: the AC50 is 2510 nM (active).

With `Cc1ccc(/C=N\NC(=O)c2cc(OCC(F)(F)F)ccc2OCC(F)(F)F)cc1`, the AC50 result was “inactive”.

For `COc1cccc(Nc2ncc3ncc(=O)n(C)c3n2)c1`, the AC50 result is “inactive”.

Take `O=C(O)c1ccccc1NCn1c(=S)sc2ccccc21`: the activity, negative = inhibition was -5.72% [at 11.4 µM].

On to `COc1ccccc1NC(=O)Nc1nc(-c2cccnc2)nc2ccccc12`, for which the AC50 result was “inactive”.

`CCN1C(=O)C(CC(=O)Nc2ccc(Br)cc2)N(CCCc2ccccc2)C1=S` (stereo not given): the AC50 is 708 nM (active).

For `CCOC(=O)C1=C(C)N=C2c3ccccc3C(=O)C2C1c1ccc(C)cc1` (stereo not given), the AC50 is 891 nM (active).

Regarding `Cc1ccc2nc(CC(=O)c3ccc4ccccc4c3)c(=O)[nH]c2c1`, the activity, negative = inhibition was -7.8% [at 11.4 µM].

On to `CCN(CC)C(=O)C1CC(=O)N(c2ccc(OC)cc2)C1c1ccc(OC)cc1` (stereo not given), for which the AC50 result is “inactive”.

With `CSCC[C@@H]1NC(=O)C/C=C\[C@@H](C)COC(=O)[C@H](C)COC1=O`, the activity, negative = inhibition is -7.38% [at 11.4 µM].

Regarding `O=C(NCCC1=CCCCC1)C1CCCN(c2nc3ccccc3o2)C1` (stereo not given), the AC50 is 3550 nM (active).

As for `Cc1c(NC(C)C)c(=O)n(-c2ccccc2)n1C`, the AC50 result was “inactive”.

As to `O=C(Nc1ccccc1C(=O)Nc1ccc2c(c1)OCO2)c1ccco1`, the AC50 was 1410 nM (active).

Turning to `COc1cc(NC(=O)c2cc3nc(-c4ccccc4)cc(-c4ccccc4)n3n2)cc(OC)c1OC`, the AC50 is 2240 nM (active).

With `CCN1C(=O)C(CC(=O)Nc2ccc(OC)cc2)N(Cc2cccs2)C1=S` (stereo not given), the AC50 was 7080 nM (active).

Consider `CCc1cccc2c(C=C(C#N)C#N)cn(CC(=O)N3CCCCC3)c12`, for which the AC50 entry is “inactive”.

On to `Cc1ccc(NS(=O)(=O)c2cc(C(=O)NCc3ccccn3)ccc2Cl)cc1`, for which the AC50 is 17800 nM (active).

For `C[C@@H](CN1CCC(Cc2ccccc2)CC1)[C@H](O)c1ccc(O)cc1`, the AC50 result is “inactive”.

For `COc1ccccc1-c1nccc(-n2ccnc2)n1`, the activity, negative = inhibition is 6.88% [at 2.29 µM].

As for `CCC(NC(=O)c1ccccc1NC(=O)c1ccco1)C(=O)NC1CCCCC1` (stereo not given), the concentration at half-maximal activity (AC50) was 7080 nM (active).

For `CC(=O)c1cccc(NS(=O)(=O)c2ccc(N/C=C\C(=O)c3ccc(F)cc3)cc2)c1`, the AC50 was 2820 nM (active).

`Cc1cccc(OCC(=O)NNC(=O)CSc2ncc(C#N)c(N)n2)c1`: the AC50 result was “inactive”.

With `O=C(NNS(=O)(=O)c1ccc(Cl)cc1)C1CCN(Cc2ccccc2)CC1`, the AC50 result is “inactive”.

For `CCOC(=O)NNC1CC(=O)N(c2ccc(OC)cc2)C1=O` (stereo not given), the AC50 result is “inactive”.

With `COc1ccc(C(F)(F)F)cc1N/C=C\c1nnnn1-c1ccccc1`, the half-maximal activity concentration (AC50) is 4470 nM (active).

With `O=C(NOC(=O)c1cc(Br)ccc1Cl)c1cccs1`, the AC50 entry is “inactive”.

Turning to `O=c1onc2n1-c1cc(Br)ccc1OC2`, the AC50 entry was “inactive”.

Take `CCOC(=O)C1=C(C)N=C2c3ccccc3C(=O)C2C1c1ccc(Cl)cc1` (stereo not given): the AC50 was 562 nM (active).

As for `O=C(CCN1CCCCC1)N1CCc2c([nH]c3ccccc23)[C@H]1c1cccnc1`, the activity, negative = inhibition was 2.98% [at 11.4 µM].

Take `Cc1ccc(S(=O)(=O)N[C@H](C(=O)Oc2ccc3c(C(F)(F)F)cc(=O)oc3c2)c2ccccc2)cc1`: the AC50 is 10000 nM (active).

On to `CCNc1ncc2nc(-c3ccc(OC)cc3)c(=O)n(CCOC)c2n1`, for which the AC50 entry is “inactive”.

Consider `O=C(O)COC(=O)Cc1ccccc1Nc1c(Cl)cccc1Cl`, for which the AC50 was 1580 nM (active).

`N#Cc1cccc(-c2nccc(NCc3ccccc3)n2)c1`: the activity, negative = inhibition is -19.1% [at 2.29 µM].

Turning to `O=C(Nc1ccccc1C(=O)NCCc1ccccc1)c1ccco1`, the AC50 was 2820 nM (active).

`Nc1nc(SCC(=O)O)[nH]c(=O)c1N`: the activity, negative = inhibition is -6.53% [at 11.4 µM].

For the compound `CCN1C(=O)[C@H]2[C@H]3[C@H](O)[C@H](O)C/C(=N/NC(=O)OCc4ccccc4)[C@@H]3CC[C@@H]2C1=O`, the activity, negative = inhibition is -4.03% [at 11.4 µM].

Regarding `Oc1c(Br)cc(Br)cc1CN(Cc1cc(Br)cc(Br)c1O)C1CCCCC1`, the activity, negative = inhibition was -21.2% [at 11.4 µM].

Turning to `CCN(CC)c1ncnc2c1sc1nc(C)cc(C)c12`, the half-maximal activity concentration (AC50) was 17800 nM (active).

Consider `O=C(Cc1ccccc1)NCCSCc1ccc(Cl)cc1`, for which the half-maximal activity concentration (AC50) is 3980 nM (active).

Consider `CC1CCC2(CC1)N=C(N)Nc1nc3ccccc3n12` (stereo not given), for which the AC50 entry was “inactive”.

`CN(CC(=O)Nc1ccc(F)c(F)c1)S(=O)(=O)c1cccc2nsnc12`: the AC50 was 355 nM (active).

For `COc1cc(NS(=O)(=O)c2ccc(N)cc2)ncn1`, the activity, negative = inhibition is -4.22% [at 25.6 µM].

Regarding `Cn1c(=O)c2c(ncn2CCO)n(C)c1=O`, the activity, negative = inhibition was -1.08% [at 25.6 µM].

On to `O=C(O)C[n+]1ccccc1`, for which the activity, negative = inhibition was 6.61% [at 11.4 µM].

Take `COc1ccccc1NC(=O)N1CCC(c2nnc(SCC(N)=O)n2C)CC1`: the AC50 entry was “inactive”.

In the case of `CSC(=N)N`, the AC50 result was “inactive”.

Consider `CCOc1nc(NC(C)C)nc(NC(C)C)n1`, for which the AC50 result is “inactive”.

In the case of `Cn1c(=O)c(-c2cccs2)nc2cnc(OCc3ccccc3)nc21`, the AC50 entry was “inactive”.

For the compound `CCC(C)NS(=O)(=O)c1ccc(OCC(=O)Nc2ccc3c(c2)OCCO3)cc1` (stereo not given), the half-maximal activity concentration (AC50) was 3980 nM (active).

Source of the values: PubChem BioAssay AID1851 (National Center for Advancing Translational Sciences (NCATS), 2009).
